Screens as filed in PubChem.
Compounds with a hit are over-represented: about 19% of the library has one in this group of screens.
ELG1 DNA repair: inhibitors of ELG1-dependent DNA repair in HEK293T cells | AID 504467 | hit rate 2.3% among 330,000 | HEK293T ELG1-luciferase reporter, luminescence, 16 h; DNA damage induced by 5-fluorouridine | Potency, µM (series often up to 46.1 µM), for the others: top-dose activity change, negative = inhibition, usual class: inhibitors; further: potency means the concentration at half of the fitted maximal effect; nearly all actives have a fitted effect of over 55% in size
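5-Fluorouridine DNA damage + compound/DMSO, 2,000 cells/well, 16 h, 37 °C/5% CO2. ONE-Glo, 30 min RT, luminescence. Readout = decrease in reporter signal.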
HT1080 IDH1KD tx: HT-1080 IDH1 knockdown cell toxicity (counter line) | HT-1080 IDH1 knockdown viability, ATP luminescence, 48 h | hit rate 2% among 360,000 | Potency, µM (titrated, usually from 46.1 µM), inactives show at the highest dose activity, negative = toxicity, most hits filed as cytotoxic;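 further: potency means the concentration at half of the fitted maximal effect; 0% = DMSO wells and -100% = cell-free medium wells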
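Luminescent ATP read-out (CellTiter-Glo, 10 min at room temperature) after 48 h compound exposure at 37 °C gave viability of IDH1-knockdown HT-1080 cells. Activity was normalised to DMSO and cell-free wells, then fitted as concentration-response curves.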
HT1080NT lethal: kills 2HG-producing HT-1080-NT fibrosarcoma cells | HT-1080-NT fibrosarcoma viability, CellTiter-Glo ATP luminescence, 48 h | Potency, µM (series often up to 46.1 µM), for the others: at the top dose activity, negative = less viability, actives largely listed as cytotoxic | hit rate 1.6% among 360,000;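 further: NT is the 2HG producing partner of a matched IDH1 knockdown line; potency means the concentration at half of the fitted maximal effect; 0% = DMSO-treated cells and -100% = media-only wells without cells; nearly all actives have a fitted effect of over 55% in size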
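Luminescent CellTiter-Glo readout after 48 hours of compound exposure at 37 degrees C defined viability of HT-1080-NT cells. Activity was normalized to DMSO wells and cell-free media wells; concentration-response curves were fitted and assigned curve classes.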
IL1B secr inh: inflammasome signaling inhibition, IL-1 beta readout; THP-1 LPS/ATP IL-1B secretion, AlphaLISA, 16 h; hits give low values; activity change, % at 57.5 µM; hit rate 4.7% among 360,000; AID 743279; in the data active means activity change below about -50%; inconclusive means mostly about -30% to -49%
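THP-1 cells pretreated 1 hr with compounds (up to 57.5 uM final), then stimulated with LPS (250 ng/mL final) plus ATP (1.25 mM final); secreted IL-1B measured by AlphaLISA after 16 hr, decreased signal indicating inhibition.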
TDP1 cell noCPT: qHTS for Inhibitors of human tyrosyl-DNA phosphodiesterase 1 (TDP1): qHTS in cells in absence of CPT | hit rate 15% among 420,000 | Potency, µM (titrated, usually from 46.2 µM), inactives show at the highest dose activity change, negative = growth inhibition, usual class: inhibitors | DT40 Tdp1-/- hTDP1 cells, no CPT, ATP luminescence, 48 h | AID 686978, 2013; further: potency means the concentration at half of the fitted maximal effect; nearly all actives have a fitted effect of over 55% in size
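DT40 Tdp1-/-;hTDP1 cells, no CPT (DMSO vehicle only), 400 cells/well; compounds pin-transferred; ≥48 hr, 37 °C; CellTiter-Glo 30 min RT dark, luminescence read.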
TDP1 cell CPT: growth inhibition of DT40 Tdp1-/-;hTDP1 cells with camptothecin (screen for TDP1 inhibitors). Potency, µM (doses to about 46.2 µM), for the others: at the highest dose activity change, negative = growth inhibition, most hits filed as inhibitors. AID 686979. chicken DT40 Tdp1-/-;hTDP1 cells + 20 nM CPT, ATP luminescence, 48 h. hit rate 12% among 420,000; further: potency means the concentration at half of the fitted maximal effect; nearly all actives have a fitted effect of over 55% in size
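Chicken DT40 Tdp1-/- cells complemented with human TDP1, 400 cells/well, exposed to compounds plus 20 nM camptothecin for at least 48 h at 37 C; viability read as ATP content by CellTiter-Glo luminescence.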
ELG1 FLuc counter: luciferase inhibition in cell-free luciferin readout for ELG1 hits; shares compounds with ELG1 DNA repair; cell-free firefly luciferase luminescence counter-screen, ViewLux; Potency, µM (titrated, usually from 46.1 µM), inactives show at the top dose activity change, negative = inhibition, hits mostly inhibitors; hit rate 3% among 350; AID 624247; further: potency means the concentration at half of the fitted maximal effect
ELG1-Luc inh: inhibits ELG1-dependent DNA repair in HEK293T cells, confirmed; shares compounds with ELG1 DNA repair; HEK293T ELG1-luciferase levels, luminescence; cells co-treated with 5-fluorouridine; Potency, µM (series often up to 46.1 µM), for the others: at the highest dose activity change, negative = inhibition, most hits filed as inhibitors; hit rate 68% among 670; AID 624248; further: potency means the concentration at half of the fitted maximal effect; nearly all actives have a fitted effect of over 55% in size
Target sequence (Q96QE3 whole entry, looked up): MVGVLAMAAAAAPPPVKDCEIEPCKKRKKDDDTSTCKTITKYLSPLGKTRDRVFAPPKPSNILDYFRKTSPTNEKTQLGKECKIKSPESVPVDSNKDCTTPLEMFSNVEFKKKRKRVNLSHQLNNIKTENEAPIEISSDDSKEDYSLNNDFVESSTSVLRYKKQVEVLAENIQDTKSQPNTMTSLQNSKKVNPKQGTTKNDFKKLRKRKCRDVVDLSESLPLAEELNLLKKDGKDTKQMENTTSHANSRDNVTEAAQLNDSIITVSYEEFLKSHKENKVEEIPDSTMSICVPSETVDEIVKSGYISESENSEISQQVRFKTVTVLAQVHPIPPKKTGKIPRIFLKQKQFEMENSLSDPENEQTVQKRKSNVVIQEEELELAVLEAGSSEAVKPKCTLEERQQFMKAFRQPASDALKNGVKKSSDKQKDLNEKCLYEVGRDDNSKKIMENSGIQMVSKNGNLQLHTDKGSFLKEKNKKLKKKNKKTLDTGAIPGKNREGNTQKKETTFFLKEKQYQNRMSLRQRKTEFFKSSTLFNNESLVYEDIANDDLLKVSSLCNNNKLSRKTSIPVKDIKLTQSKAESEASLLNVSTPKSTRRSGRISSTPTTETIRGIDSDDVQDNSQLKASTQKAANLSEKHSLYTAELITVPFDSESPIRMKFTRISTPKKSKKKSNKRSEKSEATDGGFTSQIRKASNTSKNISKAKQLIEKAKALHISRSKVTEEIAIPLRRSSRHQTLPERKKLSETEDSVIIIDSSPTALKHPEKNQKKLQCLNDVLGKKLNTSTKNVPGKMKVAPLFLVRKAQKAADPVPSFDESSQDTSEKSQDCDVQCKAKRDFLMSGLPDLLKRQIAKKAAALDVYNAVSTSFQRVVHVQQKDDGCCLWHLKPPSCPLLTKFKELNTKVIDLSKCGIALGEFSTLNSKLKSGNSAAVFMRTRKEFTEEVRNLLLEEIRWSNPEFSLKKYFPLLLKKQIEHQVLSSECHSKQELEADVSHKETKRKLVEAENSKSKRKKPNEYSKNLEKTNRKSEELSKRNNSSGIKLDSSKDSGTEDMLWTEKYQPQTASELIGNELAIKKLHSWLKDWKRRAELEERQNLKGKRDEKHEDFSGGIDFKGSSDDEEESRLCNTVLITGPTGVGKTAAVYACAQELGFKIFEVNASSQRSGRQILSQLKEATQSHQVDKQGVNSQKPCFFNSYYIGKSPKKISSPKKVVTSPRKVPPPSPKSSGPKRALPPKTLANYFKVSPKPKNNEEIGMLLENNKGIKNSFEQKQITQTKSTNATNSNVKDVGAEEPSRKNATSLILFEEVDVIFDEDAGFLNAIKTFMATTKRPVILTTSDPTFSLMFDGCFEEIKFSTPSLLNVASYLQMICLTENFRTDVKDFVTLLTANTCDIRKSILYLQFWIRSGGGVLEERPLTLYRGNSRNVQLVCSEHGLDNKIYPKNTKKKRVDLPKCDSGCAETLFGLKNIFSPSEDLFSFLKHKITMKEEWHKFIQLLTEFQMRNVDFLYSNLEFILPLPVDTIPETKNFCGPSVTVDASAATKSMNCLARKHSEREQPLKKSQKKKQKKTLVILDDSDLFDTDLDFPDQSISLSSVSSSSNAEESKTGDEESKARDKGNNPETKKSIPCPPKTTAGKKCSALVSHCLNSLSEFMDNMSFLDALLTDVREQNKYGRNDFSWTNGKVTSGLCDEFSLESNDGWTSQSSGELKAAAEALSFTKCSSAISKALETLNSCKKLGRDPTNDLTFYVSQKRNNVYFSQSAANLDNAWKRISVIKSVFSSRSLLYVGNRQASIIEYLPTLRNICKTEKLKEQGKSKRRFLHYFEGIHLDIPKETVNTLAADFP
ELG1 MMS Luc: MMS-stimulated human ELG1 repair inhibition, confirmed | shares compounds with ELG1 DNA repair | Potency, µM (series often up to 46.1 µM), without a hit: top-dose activity change, negative = inhibition, hits mostly inhibitors | hit rate 53% among 670 | HEK293T luciferase-tagged ELG1 level, MMS stimulated; further: potency means the concentration at half of the fitted maximal effect; nearly all actives have a fitted effect of over 60% in size
ELG1 5-FU: confirmation of ELG1 repair inhibitors: viability with 5FU; shares compounds with ELG1 DNA repair; cell viability with 5-FU, ELG1-dependent repair; AID 624250; 670 tested, under 10 active; Potency, µM (doses to about 46.1 µM), without a hit: top-dose activity change, negative = viability loss, usual class: cytotoxic;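 further: ELG1-luc HEK293T cells cotreated with 5-fluorouridine at 10 µM final; potency means the concentration at half of the fitted maximal effect; viability measured 16 h after compound addition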
ELG1 MMS cell: confirmation of ELG1 repair inhibitors: viability with MMS | shares compounds with ELG1 DNA repair | Cell viability with MMS, ELG1-dependent DNA repair | Potency, µM (top dose mostly 46.1 µM), inactives show at the highest dose activity change, negative = viability loss, actives largely listed as cytotoxic | hit rate 33% among 670 | AID 624251;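 further: ELG1-luc HEK293T cells co-treated with 10 µM MMS; potency means the concentration at half of the fitted maximal effect; viability read 16 h after compound addition; nearly all actives have a fitted effect of over 60% in size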
ELG1 unstim viab: unstimulated viability counter-screen for ELG1 repair hits | cell viability counter-screen, unstimulated, luminescence | shares compounds with ELG1 DNA repair | Potency, µM (doses to about 45.9 µM), inactives show at the highest dose activity change, negative = loss of viability, actives largely listed as cytotoxic | AID 624252 | hit rate 8% among 900;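 further: potency means the concentration at half of the fitted maximal effect; compound exposure lasted 16 hours before reading; nearly all actives have a fitted effect of over 55% in size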
FLuc biochem: counter-screen for ELG1 repair inhibitors: firefly luciferase inhibition; shares compounds with ELG1 DNA repair; purified firefly luciferase, luminescence counter-screen; Potency, µM (top dose mostly 57.5 µM), for the others: at the highest dose activity, negative = inhibition, hits mostly inhibitors; hit rate 10% among 350; AID 624253; further: potency means the concentration at half of the fitted maximal effect
* hit, by the source's call; i = inactive; ? = inconclusive; · = no result given; [ ] = dose if it differs, or a comment. Unless noted, the call rests on the fitted dose curve; in most records, active means well fitted curve in the direction sought with a large enough effect; inconclusive means small, poorly fitted or top-dose-only effect, or another doubt; inactive means no such curve, though single readings can be large; an effect the other way counts as inactive or inconclusive. Unless noted, on the % scale 0 is the no-effect control and ±100 the full control effect.

SMILES	ELG1 DNA repair	HT1080 IDH1KD tx	HT1080NT lethal	IL1B secr inh	TDP1 cell noCPT	TDP1 cell CPT	ELG1-Luc inh	ELG1 MMS Luc	ELG1 5-FU	ELG1 MMS cell	ELG1 unstim viab	others
COCCn1c(SCC(=O)N2CCC(C)CC2)nc2c(c1=O)SCC2	-4.0%	-0.3%	1.7%	0.0	-15.2%	-26.6%	·	·	·	·	·
O=c1c(-c2ccc(F)cc2)coc2c3c(ccc12)OCCO3	?	17.8%[9.24 µM]	-2.5%	-3.3	-14.8%	0.6%	·	·	·	·	?	ELG1 FLuc counter=123.5%;FLuc biochem=?
CC(C)OC(=O)c1ccc(NC(=S)NC(=O)c2cncc(Br)c2)cc1	1.6%	0.2%	8.3%	25.8	?	-42.0%	·	·	·	·	·
OC1c2cc(Cl)cc(Cl)c2N=C2CCCN21 (stereo not drawn)	·	-2.4%	-2.5%	41.0	-1.3%	1.8%	·	·	·	·	·
Cc1ccc(-c2csc(=Nc3cccnc3)n2CCCn2ccnc2)cc1C	2.91µM*	-19.6%	-5.6%	?	11.6µM*	16.4µM*	3.97µM*	6.29µM*	-2.7%	9.97µM*	22.3µM*	ELG1 FLuc counter=?;FLuc biochem=1.0%
N#C/C(=C\c1cccnc1)c1ccccn1	?	-0.7%	-0.1%	0.0	-4.0%	-3.5%	·	·	·	·	4.3%	ELG1 FLuc counter=44.4%;FLuc biochem=-3.0%
CC(=O)c1cc(-c2ccccc2)n(CC(=O)NC2CCCC2)c1C	14.6%	0.5%	8.5%	-10.2	-20.0%	-16.2%	·	·	·	·	·
Cc1cc(NNC(=O)Nc2cccc(Cl)c2)nc2c1c(C)nn2C	0.731µM*	·	·	·	·	·	?	0.792µM*	-1.9%	0.997µM*	-10.3%	ELG1 FLuc counter=-7.5%;FLuc biochem=-0.6%
CCC(C)C(NC)C(=O)O (stereo not drawn)	·	·	·	·	10.8%	-4.1%	·	·	·	·	·
Cc1ccc(S(=O)(=O)NCCc2ccccc2)cc1	?	5.2%	-6.3%	-17.3	-21.1%	-100.9%	·	·	·	·	·
O=C(Nc1ccncc1)C1CC1c1ccccc1 (stereo not drawn)	0.146µM*	-25.3%	2.5%	-1.6	?	15.8µM*	?	14.1µM*	-1.0%	15.8µM*	-1.9%	ELG1 FLuc counter=-0.5%;FLuc biochem=-5.0%
Cc1cnccc1CNC(=O)C1CCC(=O)N(Cc2ccc(Cl)cc2)C1 (stereo not drawn)	12.9%	17.5%	8.3%	-3.7	20.3%	12.4%	·	·	·	·	·
Cc1cc(=O)oc2cc(OCC(=O)N3CCN(C(=O)C4COc5ccccc5O4)CC3)ccc12 (stereo not drawn)	1.16µM*	-7.0%	-5.2%	?	?	?	2.23µM*	?	?	?	-7.6%
CCn1cc(C(=O)NCC(OC)OC)c(=O)c2cc(S(=O)(=O)N3CCC(C)CC3)ccc21	2.59µM*	-1.5%	-4.7%	-6.5	10.3µM*	?	15.8µM*	15.8µM*	-19.9%	?	15.8µM*
COCC(C)OC(=O)c1c(N)n(CC(C)C)c2nc3ccccc3nc12 (stereo not drawn)	3.66µM*	-20.6%	-15.7%	-28.9	?	?	4.99µM*	-20.5%	?	0.2%	-1.5%
CCCc1cc(=O)oc2cc(OCC(=O)N3CCN(C(=O)C4COc5ccccc5O4)CC3)ccc12 (stereo not drawn)	3.66µM*	-2.9%	-20.3%	-8.2	5.8µM*	?	3.15µM*	?	?	-8.2%	?
CCOc1ccc(NC(=O)CN(C)C(=O)c2c(C)nn(-c3ccccc3)c2Cl)cc1OCC	-10.0%	4.7%	0.0%	-5.3	-12.7%	5.4%	·	·	·	·	·
COc1ccc2c(Sc3ccc(C)cc3)c(C(=O)NCC(C)c3ccccc3)[nH]c2c1 (stereo not drawn)	·	·	·	·	?	-15.8%	·	·	·	·	·
CCOC(=O)C1(C)CCCN(C(=O)c2cc(F)ccc2C)C1 (stereo not drawn)	·	6.2%	25.0%	-16.9	-14.1%	3.2%	·	·	·	·	·
Cc1csc(SCC(=O)Nc2cccc3nsnc23)n1	2.59µM*	-6.4%	-6.3%	-13.0	?	7.31µM*	2.81µM*	?	-10.3%	-5.5%	-19.4%
CN(C)S(=O)(=O)c1cc(NC(=O)CN2CCN(c3ccccc3O)CC2)ccc1Cl	?	-20.2%	-14.7%	-25.5	?	?	·	·	·	·	·
O=S(=O)(c1ccc(F)cc1)N1CCC2(CC1)OCCN2S(=O)(=O)c1cccs1	-8.2%	-8.4%	-12.4%	-7.5	?	?	·	·	·	·	·
O=C(C[C@H]1C/C=C\CC[C@@H](Cc2ccc(F)cc2)C(=O)OCCNC1=O)NCCO	?	7.8%	6.1%	1.7	-23.8%	-20.9%	·	·	·	·	·
Cc1ccc(N(C)C(=O)c2cc(S(=O)(=O)N3CCCCC3)c[nH]2)cc1	3.66µM*	1.2%	-0.1%	-20.2	-25.9%	?	?	3.3%	-4.9%	-4.4%	-14.1%
COC(=O)c1ccccc1NC(=O)NC1CCN(Cc2ccccc2)CC1	-11.5%	-0.2%	-4.7%	0.7	?	?	·	·	·	·	·
